# ± gives the standard deviation of the averaged measurements. About 6,200 targets were measured; listed, in parts, are those with the largest changes and a random draw of the rest.
# Key:
# Assay in all cases: NP40-soluble protein abundance relative to vehicle (solubility fold change) (ratio); higher = more soluble protein in presence of AMP-PNP
# UniProt Q9BY77|Q9BY77-2 = target: T1, UniProt Q9BY77|Q9BY77-2
# T1 sequence (whole entry): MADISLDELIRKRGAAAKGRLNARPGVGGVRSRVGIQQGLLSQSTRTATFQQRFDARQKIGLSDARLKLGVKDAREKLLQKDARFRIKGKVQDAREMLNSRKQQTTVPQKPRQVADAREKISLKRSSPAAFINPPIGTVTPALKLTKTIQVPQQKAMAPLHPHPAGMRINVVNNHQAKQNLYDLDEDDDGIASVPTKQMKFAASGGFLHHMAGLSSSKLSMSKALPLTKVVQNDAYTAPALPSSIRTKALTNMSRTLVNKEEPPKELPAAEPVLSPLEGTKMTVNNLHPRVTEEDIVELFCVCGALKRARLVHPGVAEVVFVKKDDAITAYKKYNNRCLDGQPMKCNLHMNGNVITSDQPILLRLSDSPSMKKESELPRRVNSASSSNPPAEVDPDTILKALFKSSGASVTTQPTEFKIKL
# Procedure, shortened: (§1)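 Data come from three independent experiments in which Dounce-homogenised Jurkat crude lysate was treated at eight concentrations from 0.1 to 10 mM. Treatment ran 10 min at room temperature and then 3 min at 37 °C, after which 0.8% NP40 and benzonase were added for 60 min at 4 °C before ultracentrifugation. The supernatant underwent TMT labelling and LC-MS/MS, and vsn-normalised intensities were expressed as fold change against the detergent-processed vehicle in each replicate.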
# UniProt Q9H9J4|Q9H9J4-2 = target: T2, UniProt Q9H9J4|Q9H9J4-2
# T2 sequence (whole entry): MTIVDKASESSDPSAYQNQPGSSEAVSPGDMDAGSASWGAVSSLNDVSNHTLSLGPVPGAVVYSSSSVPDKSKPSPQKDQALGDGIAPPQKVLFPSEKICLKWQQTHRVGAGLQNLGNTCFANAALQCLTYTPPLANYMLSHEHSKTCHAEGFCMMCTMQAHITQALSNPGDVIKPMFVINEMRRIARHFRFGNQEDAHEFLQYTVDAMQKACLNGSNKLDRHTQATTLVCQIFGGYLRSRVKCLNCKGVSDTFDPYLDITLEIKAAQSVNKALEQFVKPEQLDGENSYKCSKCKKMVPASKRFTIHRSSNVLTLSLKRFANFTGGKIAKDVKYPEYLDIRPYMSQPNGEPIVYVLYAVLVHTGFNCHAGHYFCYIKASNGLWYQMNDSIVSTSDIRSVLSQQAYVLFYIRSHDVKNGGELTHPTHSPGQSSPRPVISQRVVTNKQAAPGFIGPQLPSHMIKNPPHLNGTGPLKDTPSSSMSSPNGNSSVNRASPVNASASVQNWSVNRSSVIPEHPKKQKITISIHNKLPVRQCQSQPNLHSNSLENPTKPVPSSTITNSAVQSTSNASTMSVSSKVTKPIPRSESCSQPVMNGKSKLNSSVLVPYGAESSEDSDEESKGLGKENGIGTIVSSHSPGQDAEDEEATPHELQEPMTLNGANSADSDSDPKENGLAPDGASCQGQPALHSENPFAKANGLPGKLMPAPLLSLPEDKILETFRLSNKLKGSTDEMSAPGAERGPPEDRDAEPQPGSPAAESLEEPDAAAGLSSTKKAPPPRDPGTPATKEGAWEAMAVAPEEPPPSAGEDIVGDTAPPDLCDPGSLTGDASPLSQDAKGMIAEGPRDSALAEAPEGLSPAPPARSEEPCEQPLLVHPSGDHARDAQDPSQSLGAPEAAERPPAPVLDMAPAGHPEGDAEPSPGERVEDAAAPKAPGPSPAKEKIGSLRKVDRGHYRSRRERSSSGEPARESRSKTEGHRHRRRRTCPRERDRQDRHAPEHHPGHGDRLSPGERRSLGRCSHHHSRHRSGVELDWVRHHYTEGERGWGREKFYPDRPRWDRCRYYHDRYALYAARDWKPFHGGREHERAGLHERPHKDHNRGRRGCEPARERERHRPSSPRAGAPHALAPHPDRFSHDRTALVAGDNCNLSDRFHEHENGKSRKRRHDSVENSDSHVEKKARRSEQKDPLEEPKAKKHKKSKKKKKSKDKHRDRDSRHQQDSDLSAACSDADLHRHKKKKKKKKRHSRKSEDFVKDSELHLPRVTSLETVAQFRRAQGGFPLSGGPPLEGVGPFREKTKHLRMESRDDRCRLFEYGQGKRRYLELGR
# Procedure, shortened: as §1
# UniProt Q9NPJ3 = target: T3, UniProt Q9NPJ3
# T3 sequence (whole entry): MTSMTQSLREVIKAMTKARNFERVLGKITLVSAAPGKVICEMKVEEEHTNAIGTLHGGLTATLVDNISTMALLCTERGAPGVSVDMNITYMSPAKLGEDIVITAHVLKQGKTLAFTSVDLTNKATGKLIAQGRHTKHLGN
# Procedure, shortened: as §1
# [1] = target: T4, UniProt Q9NQ86-4|E9PBG3|Q9NQ86
# T4 sequence (whole entry): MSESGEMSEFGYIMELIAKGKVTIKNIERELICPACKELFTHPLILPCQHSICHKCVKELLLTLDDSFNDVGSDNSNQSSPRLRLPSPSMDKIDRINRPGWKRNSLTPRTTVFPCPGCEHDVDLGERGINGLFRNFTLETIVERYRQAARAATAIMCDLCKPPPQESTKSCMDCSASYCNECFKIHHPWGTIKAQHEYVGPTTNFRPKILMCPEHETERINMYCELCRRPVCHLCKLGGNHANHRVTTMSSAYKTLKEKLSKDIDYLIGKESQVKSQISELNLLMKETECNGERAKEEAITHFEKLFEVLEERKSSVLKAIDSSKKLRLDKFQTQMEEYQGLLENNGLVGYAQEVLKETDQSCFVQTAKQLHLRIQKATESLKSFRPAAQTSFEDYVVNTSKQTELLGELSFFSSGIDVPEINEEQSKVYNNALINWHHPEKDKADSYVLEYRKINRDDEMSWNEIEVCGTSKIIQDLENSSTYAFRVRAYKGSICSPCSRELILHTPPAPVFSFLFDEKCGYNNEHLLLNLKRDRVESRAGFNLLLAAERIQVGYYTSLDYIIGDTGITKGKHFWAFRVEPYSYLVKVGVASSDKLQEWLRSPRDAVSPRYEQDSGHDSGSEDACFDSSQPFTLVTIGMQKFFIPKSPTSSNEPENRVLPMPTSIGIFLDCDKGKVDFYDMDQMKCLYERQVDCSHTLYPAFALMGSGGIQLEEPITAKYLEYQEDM
# Procedure, shortened: as §1
# UniProt Q9NUS5 = target: T5, UniProt Q9NUS5
# T5 sequence (whole entry): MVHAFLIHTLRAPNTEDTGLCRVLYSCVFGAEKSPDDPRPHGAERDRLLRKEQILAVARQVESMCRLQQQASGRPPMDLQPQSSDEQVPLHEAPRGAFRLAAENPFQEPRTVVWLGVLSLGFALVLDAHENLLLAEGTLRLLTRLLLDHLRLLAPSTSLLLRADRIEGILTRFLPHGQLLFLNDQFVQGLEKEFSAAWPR
# Procedure, shortened: as §1
# [2] = target: T6, UniProt Q9NVH6|Q9NVH6-7|Q9NVH6-8
# T6 sequence (whole entry): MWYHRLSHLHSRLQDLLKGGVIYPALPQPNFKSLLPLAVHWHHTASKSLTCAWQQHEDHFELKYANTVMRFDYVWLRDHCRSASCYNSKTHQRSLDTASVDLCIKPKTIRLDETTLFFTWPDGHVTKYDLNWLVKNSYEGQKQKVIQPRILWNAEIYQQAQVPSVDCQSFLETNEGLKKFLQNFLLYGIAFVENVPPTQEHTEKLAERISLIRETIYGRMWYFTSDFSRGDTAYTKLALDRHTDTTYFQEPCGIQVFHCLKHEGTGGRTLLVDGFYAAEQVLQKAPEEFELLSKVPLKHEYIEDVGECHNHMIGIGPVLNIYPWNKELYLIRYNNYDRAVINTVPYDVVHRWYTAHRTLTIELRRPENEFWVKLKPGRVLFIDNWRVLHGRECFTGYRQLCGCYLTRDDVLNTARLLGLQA
# Procedure, shortened: as §1
# VRK1 = target: T7, VRK1 (UniProt Q99986)
# T7 sequence (whole entry): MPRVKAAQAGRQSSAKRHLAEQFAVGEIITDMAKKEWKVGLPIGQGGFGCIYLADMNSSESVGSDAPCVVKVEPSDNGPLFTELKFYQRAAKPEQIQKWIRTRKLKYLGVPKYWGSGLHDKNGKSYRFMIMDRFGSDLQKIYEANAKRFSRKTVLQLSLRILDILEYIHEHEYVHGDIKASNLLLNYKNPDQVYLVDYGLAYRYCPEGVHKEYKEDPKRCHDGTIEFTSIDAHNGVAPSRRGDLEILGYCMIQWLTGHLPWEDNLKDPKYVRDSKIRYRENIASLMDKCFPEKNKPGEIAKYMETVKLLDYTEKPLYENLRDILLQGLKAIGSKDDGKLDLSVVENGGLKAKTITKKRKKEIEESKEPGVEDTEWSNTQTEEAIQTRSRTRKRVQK
# Procedure, shortened: as §1
structure (smiles),measurement,setting,value
Nc1ncnc2c1ncn2[C@@H]1O[C@H](COP(=O)(O)OP(=O)(O)NP(=O)(O)O)[C@@H](O)[C@H]1O [adenylyl imidodiphosphate],NP40-soluble protein abundance,UniProt Q9BY77|Q9BY77-2; concentration: 6mM,1.17 ± 0.016
same,NP40-soluble protein abundance,UniProt Q9BY77|Q9BY77-2; concentration: 8mM,1.24 ± 0.028
same,NP40-soluble protein abundance,UniProt Q9BY77|Q9BY77-2; concentration: 10mM,1.37 ± 0.081
same,NP40-soluble protein abundance,UniProt Q9H9J4|Q9H9J4-2; concentration: 1mM,1.02 ± 0.026
same,NP40-soluble protein abundance,UniProt Q9H9J4|Q9H9J4-2; concentration: 2mM,1.03 ± 0.035
same,NP40-soluble protein abundance,UniProt Q9H9J4|Q9H9J4-2; concentration: 4mM,1.01 ± 0.035
same,NP40-soluble protein abundance,UniProt Q9H9J4|Q9H9J4-2; concentration: 6mM,0.993 ± 0.011
same,NP40-soluble protein abundance,UniProt Q9H9J4|Q9H9J4-2; concentration: 8mM,1.03 ± 0.03
same,NP40-soluble protein abundance,UniProt Q9H9J4|Q9H9J4-2; concentration: 10mM,1.04 ± 0.04
same,NP40-soluble protein abundance,UniProt Q9NPJ3; concentration: 1mM,0.947 ± 0.014
same,NP40-soluble protein abundance,UniProt Q9NPJ3; concentration: 2mM,0.9081 ± 0.0059
same,NP40-soluble protein abundance,UniProt Q9NPJ3; concentration: 4mM,0.9 ± 0.028
same,NP40-soluble protein abundance,UniProt Q9NPJ3; concentration: 6mM,0.974 ± 0.062
same,NP40-soluble protein abundance,UniProt Q9NPJ3; concentration: 8mM,0.976 ± 0.032
same,NP40-soluble protein abundance,UniProt Q9NPJ3; concentration: 10mM,0.948 ± 0.076
same,NP40-soluble protein abundance,[1]; concentration: 1mM,0.952 ± 0.04
same,NP40-soluble protein abundance,[1]; concentration: 2mM,0.976 ± 0.047
same,NP40-soluble protein abundance,[1]; concentration: 4mM,0.994 ± 0.042
same,NP40-soluble protein abundance,[1]; concentration: 6mM,0.998 ± 0.017
same,NP40-soluble protein abundance,[1]; concentration: 8mM,1 ± 0.044
same,NP40-soluble protein abundance,[1]; concentration: 10mM,1.01 ± 0.023
same,NP40-soluble protein abundance,UniProt Q9NUS5; concentration: 1mM,0.96 ± 0.016
same,NP40-soluble protein abundance,UniProt Q9NUS5; concentration: 2mM,0.936 ± 0.051
same,NP40-soluble protein abundance,UniProt Q9NUS5; concentration: 4mM,0.963 ± 0.02
same,NP40-soluble protein abundance,UniProt Q9NUS5; concentration: 6mM,0.948 ± 0.012
same,NP40-soluble protein abundance,UniProt Q9NUS5; concentration: 8mM,0.938 ± 0.038
same,NP40-soluble protein abundance,UniProt Q9NUS5; concentration: 10mM,0.936 ± 0.041
same,NP40-soluble protein abundance,[2]; concentration: 1mM,0.969 ± 0.051
same,NP40-soluble protein abundance,[2]; concentration: 2mM,0.9817 ± 0.0096
same,NP40-soluble protein abundance,[2]; concentration: 4mM,0.984 ± 0.06
same,NP40-soluble protein abundance,[2]; concentration: 6mM,0.972 ± 0.065
same,NP40-soluble protein abundance,[2]; concentration: 8mM,0.985 ± 0.018
same,NP40-soluble protein abundance,[2]; concentration: 10mM,0.969 ± 0.046
same,NP40-soluble protein abundance,VRK1; concentration: 1mM,1.08 ± 0.036
same,NP40-soluble protein abundance,VRK1; concentration: 2mM,1.1 ± 0.078
same,NP40-soluble protein abundance,VRK1; concentration: 4mM,1.22 ± 0.03
same,NP40-soluble protein abundance,VRK1; concentration: 6mM,1.43 ± 0.061
same,NP40-soluble protein abundance,VRK1; concentration: 8mM,1.51 ± 0.11
same,NP40-soluble protein abundance,VRK1; concentration: 10mM,1.56 ± 0.1
